In all, about 290,000 compounds went through this assay and fewer than 10 were called active. Another 3% or so got no clear call; they are omitted. These entries were drawn from the full list. A number with no mark means an inactive call. Calls follow the shape of the dose curve; as a rule, active = well fitted curve in the direction sought with a large enough effect in the polarisation (not every such curve was filed as active); inconclusive = small, poorly fitted or top-dose-only effect, or effect the other way, or a change in a side signal; inactive = no such curve, though single readings can be large or run the other way; the % refers to the polarisation.

This experiment in a line: qHTS Assay for Inhibitors Targeting the Menin-MLL Interaction in MLL Related Leukemias: Competition With Fluorescein Labeled MLL-derived Peptide. Also: % of control where 0% means no effect. To be noted: Fluorescence polarization, fluorescein-MLL peptide displacement from menin; series mostly up to 61.4 µM. From the text: qHTS Assay for Inhibitors Targeting the Menin-MLL Interaction in MLL Related Leukemias NIH Chemical Genomics Center [NCGC] NIH Molecular Libraries Probe Centers Network [MLPCN] MLPCN Grant: MH084875-01A1 Assay Submitter (PI): Jolanta Grembecka, Tomasz Cierpicki, University of Virginia Translocations of the MLL (Mixed Lineage Leukemia) gene are frequently found in human leukemias affecting both children and adults. Fusion of MLL to one of more than 60 genes results in generation of oncogenic proteins upregulating Hox genes, which are vital to blood cell development. Patients harboring fusion of the MLL gene suffer from aggressive leukemias and respond poorly to available therapies. All of the oncogenic fusion proteins have a preserved N-terminal fragment of MLL that has been identified to interact with menin. It has been recently discovered that association with menin is critical to the leukemogenic activity of the MLL fusion oncoproteins. Selective targeting of the menin-MLL interaction could provide an attractive therapeutic approach to develop novel drugs for MLL-related leukemias. Small molecules blocking the menin-MLL interaction should reverse the oncogenic potential of MLL fusion proteins. We have developed and optimized a fluorescence polarization-based assay for the identification of Menin-MLL inhibitors. The assay was run employing two different MLL-derived peptides. The present assay uses a 12 amino acid peptide labeled with fluorescein at its N-terminus. This peptide consists of the menin high affinity binding motif from MLL and is potently bound by menin. Another peptide with a mutated sequence, labeled with Texas Red, was used in parallel as a less stringent screen for inhibitors.
The Menin protein, the MLL-wild type (w.t.) derived peptide (N-terminal 12 amino acids), the MLL-derived peptide labeled with Texas Red and the MLL-w.t. peptide labeled with Fluorescein were kindly supplied by laboratory of Dr. Jolanta Grembecka, University of Virginia. All protein and peptide solutions were stored in single use aliquots at -80C. The Eu3+ Cyrptate-conjugated mouse monoclonal antibody anti-6 Histidine (Eu3+-AB) and the Streptavidin-XL665 conjugate (XL665) were purchased from Cisbio International (Bedford, MA). All antibody and XL665 conjugate solution stocks were stored in single use aliquots at -20C. The Buffer components for all assays were purchased from Sigma-Aldrich (St. Louis, MO) and Invitrogen (Carlsbad, CA). FP Assay Reagents: 1. FP reaction buffer: 50 mM Tris-HCl pH 7.5, 50 mM NaCl, 1mM DTT. Before use, 0.05% BSA is added. 2. Menin protein, MLL-w.t. labeled with fluorescein, MLL-mutant peptide labeled with texas red. Stored in singe use aliquots at -80C. 3. MLL-w.t. unlabeled peptide as positive control: 10 uM final in FP buffer. FP Assay Procedure: 1. Prepare Menin at 200 nM, MLL-w.t.-fluorescein at 25 nM, and MLL-mutant-texas red at 50 nM mixture in FP buffer. 2. Prepare Menin at 200 nM, MLL-w.t.-fluorescein at 25 nM, MLL-mutant-texas red at 50 nM, and 10 uM MLL-w.t. unlabeled mixture in FP buffer. 3. Prepare MLL-w.t.-fluorescein at 25 nM and MLL-mutant-texas red at 50 nM mixture in FP buffer. 3. Dispense 4 ul per well of reagent in step 1 in columns 2, 4 - 48 in a black 1536 well plate, dispense 4 ul per well of reagents from steps 2 and 3 in columns 1 and 3 respectively. Incubate plate at ambient for 15 minutes. 4. Transfer 23 nl per well of compound to plate and incubate at ambient for 1 hr. 5. Read fluorescence polarization for each label using the PerkinElmer Envision. Envision protocol for fluorescein: FITC FP Dual Enh Mirror, Excitation filter 480, Emission filter (1) P-pol 535, Emission filter (2) S-pol 535 Envision protocol for texas red: FP Dual Enh Mirror, Excitation filter 555, Emission filter (1) P-pol 632, Emission filter (2) S-pol 632
For orientation: In qHTS, concentration-response curves come from the screen itself.
In the case of `CCOc1ccc(N(C(=O)c2snc(C(N)=O)c2N)C(C(=O)NCC2CCCO2)c2c[nH]c3ccccc23)cc1` (stereo not given), the FP activity change entry was “inactive”. To `O=C1OC2(CCCCC2)CC2=C1C1O[C@](c3ccsc3)(Cc3ccccc31)O2` belongs 6.24% [at 11.7 µM]. The result for `O=C(c1noc2c1CCCC2)N1CCc2ccccc2C1` reads “inactive”.

As to `O=C(Nc1ccc(Br)cc1F)C1CC(=O)N(C2CCCCC2)C1` (stereo not given), the FP activity change result is “inactive”. The result for `O=C(Nc1cccc(Br)c1)c1ccc2snnc2c1` reads “inactive”. To `CCn1nnnc1SCC(=O)Nc1ccc(N(C)C)cc1` belongs “inactive”; to `CC(C)CN(CC(C)C)C(=O)CN1c2cccc3cccc(c23)S1(=O)=O`, “inactive”. To `Cc1c(C)n(Cc2ccc(Cl)cc2)c2ccc(C(=O)NCCCN3CCOCC3)cc12` belongs “inactive”; to `COc1ccc(/C=C/c2noc(-c3ccccc3OC(C)=O)n2)cc1`, “inactive”. As for `COc1ccc(C)cc1Nc1n[n+](-c2ccccc2)c(-c2cccc(Cl)c2Cl)s1`, the FP activity change result was “inactive”. `CN(Cc1ccccc1)C(=O)C1CCCN(c2ncnc3c2nc2n3CCCCC2)C1` (stereo not given): the FP activity change entry was “inactive”. The result for `C[n+]1cc(-c2ccccc2)oc1-c1ccccc1` reads “inactive”; that for `CS(=O)(=O)Nc1ccccc1N=C(c1ccccc1)c1ccccc1`, “inactive”.

On to `O=S1(=O)CCOC[C@H](CC2CCCCC2)N1Cc1ccc(F)cc1`, for which the FP activity change entry is “inactive”. Consider `Cc1cc(C)n2nc(CNS(=O)(=O)c3c(F)c(F)c(F)c(F)c3F)nc2n1`, for which the FP activity change entry was “inactive”. `Cc1ccc(-c2ncc(Cl)cc2-c2ccc(S(C)(=O)=O)cc2)cn1`: the FP activity change result is “inactive”.

For the compound `CCc1ccccc1NC(=S)Nc1cc(OC)c(NC(=O)C(C)C)cc1OC`, the FP activity change entry was “inactive”. The result for `CC(=O)Oc1ccc(-c2cccc(C(=O)N3CCCCC3)c2)cc1` reads “inactive”.

As for `O=P(O)(O)OC[C@H](O)CO`, the FP activity change entry is “inactive”. To `CCOCCCNC(=O)C1(O)c2cc(Br)ccc2NC(=O)N1c1ccc(C)c(C)c1` (stereo not given) belongs “inactive”; to `COC(=O)C1(C)NC(c2ccc(F)cc2)C2C(=O)N(c3ccccc3)C(=O)C21` (stereo not given), “inactive”; to `Cc1cccc(OCCC(=O)Nc2ccccc2C(N)=O)c1`, “inactive”. The result for `COc1ccc2c(C(=O)c3ccc(C)cc3)n(CCC(N)=O)[n+]([O-])c2c1` reads “inactive”. With `Cc1ccc(N2CCN(C(=O)c3cccs3)CC2)c(C)c1`, the FP activity change entry is “inactive”.

`c1ccc(-c2ccc(OCCN3CCOCC3)cc2)cc1`: the FP activity change result is “inactive”.

On to `COc1ccc(N(CC(=O)NCCSCc2cccc(Cl)c2)S(C)(=O)=O)cc1`, for which the FP activity change result was “inactive”.

On to `COc1ccc(C(=O)O/N=C(\N)c2ccccn2)cc1[N+](=O)[O-]`, for which the FP activity change result was “inactive”.

For the compound `NS(=O)(=O)c1ccc2nc(NC(=O)C3=COCCO3)sc2c1`, the FP activity change entry is “inactive”.

`COc1ccc(N2CCN(C(=O)c3cccs3)CC2)cc1`: the FP activity change entry is “inactive”. Turning to `CS(=O)(=O)N1CCCC(C(=O)Nc2ccccc2C(F)(F)F)C1` (stereo not given), the FP activity change result was “inactive”. As to `O=C(Nc1nnc(C2=COCCO2)o1)c1ccc([N+](=O)[O-])s1`, the FP activity change entry was “inactive”. The result for `CC1CCN(CC(O)COc2ccc(C(=O)c3ccccc3)cc2)CC1` (stereo not given) reads “inactive”. To `CC(C)(O)c1ccccc1CC[C@H](SCC1(CC(=O)O)CC1)c1cccc(/C=C/c2ccc3ccc(Cl)cc3n2)c1` belongs “inactive”; to `CCOc1ccc(CN2CCC(n3nccc3NC(=O)C3CC3)CC2)cc1CO`, “inactive”.

As to `COc1cc(/C=C/C(=O)O)cc(S(=O)(=O)Nc2ccccc2C(=O)NCCc2ccccc2)c1OC`, the FP activity change result was “inactive”. To `Cc1cc(=O)[nH]c(Nc2cccc(Br)c2)n1` belongs “inactive”; to `CCCc1cc(C(=O)Nc2ccc(Cl)cn2)cs1`, “inactive”.

As to `Cc1ccc(S(=O)(=O)NCC2CCC(C(=O)N3CCOCC3)CC2)cc1` (stereo not given), the FP activity change result is “inactive”. Take `Cc1ccc(-c2noc(C3CCCN(C(=O)c4cccc(Cl)c4)C3)n2)o1` (stereo not given): the FP activity change result is “inactive”.

Turning to `CS(=O)(=O)N1CCc2nc(-c3ccccc3)sc2C1`, the FP activity change result was “inactive”. The result for `Cc1cc(C)c(NC(=O)CN2CCCCCC2)c(C)c1` reads “inactive”. To `COc1ccccc1-c1sc2ccccc2c1-c1ccc(C(C)=O)cc1` belongs “inactive”; to `CCCC(C(=O)NC1CCCC1)N(C(=O)Cn1nnc(-c2ccc(C)o2)n1)c1cccc(O)c1` (stereo not given), “inactive”; to `Cc1ccc(CSc2nsc(C)c2C#N)cc1`, “inactive”.

As to `Cn1cc(S(=O)(=O)Nc2ccc(Cl)cc2Cl)c(=O)n(C)c1=O`, the FP activity change entry is “inactive”.

As for `CCc1ccc(C(=O)NN=C2CCCCCC2)s1`, the FP activity change entry was “inactive”.

Take `CCOc1ccccc1N1C(=O)CC(Sc2nccc(C)n2)C1=O` (stereo not given): the FP activity change entry was “inactive”.

For `COc1cccc(-c2noc(C3CCCN(C(=O)c4ccc(F)cc4)C3)n2)c1` (stereo not given), the FP activity change entry is “inactive”. The result for `O=S(=O)(Cc1cc(Cl)nc(-c2cccnc2)n1)c1ccccc1` reads “inactive”; that for `Cc1noc(C)c1-c1ccc2ncnc(NCc3ccc4[nH]ccc4c3)c2c1`, “inactive”; that for `CCN(CC(=O)NCC(=O)Nc1cccc(C)c1C)Cc1ccccc1`, “inactive”.

Take `CCCSc1nc2sc3c(c2c(=O)n1-c1ccc(OC)cc1)CCN(C)C3`: the FP activity change result was “inactive”. To `COc1ccccc1-c1cnn2c(N3CCOCC3)cc(C)nc12` belongs “inactive”.

In the case of `CCC1CCCCN1C(=O)CSc1nc2c(c(=O)n1C)SC(C)C2` (stereo not given), the FP activity change entry is “inactive”. Take `C=CCNC(=S)/N=c1/ccccn1Cc1ccccc1`: the FP activity change entry was “inactive”. The result for `COc1cc2ccccc2cc1C(=O)N(CCN(C)C)c1nc2c(F)cccc2s1` reads “inactive”. On to `CC1CN(C(=O)CCC(=O)NC2CCN(Cc3ccccc3)CC2)c2ccccc2O1` (stereo not given), for which the FP activity change entry is “inactive”. To `COc1ccc(CC(=O)N/N=C/c2cc([N+](=O)[O-])cc(Br)c2O)cc1` belongs “inactive”; to `O=C(Nc1ccccc1)c1ccc2c(c1)OCCCO2`, “inactive”; to `Cc1ccc(NC(=O)NC(=O)c2ccccc2)cc1F`, “inactive”. For the compound `COc1ccccc1CN1CCCC(N2CCN(c3ccc(F)cc3)CC2)C1` (stereo not given), the FP activity change entry is “inactive”. The result for `Cc1[nH]c(C)c(S(=O)(=O)N2CCN(c3cccc(C(F)(F)F)c3)CC2)c1C(=O)N1CCCCC1` reads “inactive”; that for `COc1cccc(N(C(=O)c2snc(C(N)=O)c2N)C(C(=O)NCC2CCCO2)c2c[nH]c3ccccc23)c1` (stereo not given), “inactive”. The result for `COc1ccccc1OCCOc1ccc(/C=C2\C(=N)N3N=C(C)SC3=NC2=O)cc1` reads “inactive”; that for `C=C1CCN(Cc2ccc(OC)cc2)S(=O)(=O)c2ccccc21`, “inactive”.

(Values after PubChem BioAssay AID1766 (National Center for Advancing Translational Sciences (NCATS), 2009).)
